Among all 3,600 compounds or so, about 900 (25%) were called active. How the calls were made is not given here. A selection follows. Entries with a potency or affinity are not part of this list.

In this experiment the target is Protein Tat (Human immunodeficiency virus type 1 group M subtype B (isolate HXB2)) (UniProt P04608). Description: inhibitors of Tat binding to TAR RNA, dose response, counter-screen for Vif-APOBEC3G degradation inhibitor project, biochemical, fluorescence polarization, FAM-labeled TAR RNA (AID 1117361). The following applies: outcome: dose series up to 100 µM unless noted; series mostly up to 100 µM.
As to `CCOC(=O)C(NC(=O)NC1CCCCC1)(c1ccccc1)C(F)(F)F` (configuration not stated), the call was inactive.
Consider `CCOc1ccccc1C(=S)NC1CCCCC1`, for which the call was inactive.
With `COc1cc(CN2CCNC(=O)C2CC(=O)N(Cc2nccn2C)C(C)C)cc(OC)c1` (configuration not stated), the call was inactive.
Take `CCOCC(=O)Nc1nc2ccc(OC)cc2s1`: the molecule was classed as inactive.
As to `CC(NC(=O)c1cccs1)C(c1cccs1)N1CCN(Cc2ccccc2)CC1` (configuration not stated), the molecule was classed as inactive.
In the case of `COCCCN1C(=O)C(O)=C(C(C)=O)C1c1ccccn1` (configuration not stated), the result was inactive.
On to `CCOc1ccc(OCC)c(S(=O)(=O)NCc2ccc3c(c2)OCO3)c1`, for which the outcome was inactive.
On to `COC(=O)CC(NS(=O)(=O)c1cccs1)c1cccc2ccccc12` (configuration not stated), for which the molecule was called inactive.
For the molecule `Cc1ccc(SCCNC(=O)c2cccc([N+](=O)[O-])c2C)cc1`, the molecule was called inactive.
As for `CCOC(=O)Cn1c(=O)oc2cc(S(=O)(=O)Nc3c(C)cc(C)cc3C)ccc21`, the entry is “inactive”.
Turning to `CCOc1ccc(Br)cc1/C=N/O`, the call was inactive.
`O=C(CN1C(=O)c2ccccc2C1=O)NCC(=O)OCC(=O)c1cccc([N+](=O)[O-])c1`: the outcome was inactive.
As to `O=C1CN(C(=O)COC(=O)C23CC4CC(CC(O)(C4)C2)C3)c2ccccc2N1`, the molecule was called inactive.
As for `COc1ccc(NC(=O)CCc2nc(-c3ccccc3F)no2)cc1`, the entry is “inactive”; as for `O=C(NCCCN1CCOCC1)c1ccc(Br)s1`, “inactive”; as for `CC1CCN(C(=O)CCc2nc3cc(S(=O)(=O)N(C)C)ccc3n2C)CC1`, “inactive”.
On to `CCC(CC)NC(=O)Nc1ccc(F)cc1F`, for which the result was inactive.
Regarding `CCC(CC)c1nc2cc(OC)c(OC)cc2c(=O)o1`, the outcome was inactive.
Consider `CCOC(=O)C1CCCC12Nc1cccc3cccc(c13)N2` (configuration not stated), for which the outcome was inactive.
On to `Oc1ccc(C2Nc3cccc4cccc(c34)N2)c(O)c1`, for which the result was inactive.
Turning to `CCCCc1nc2sc3c(=O)[nH]cnc3c2c2c1CCCC2`, the molecule was called inactive.
As for `Cc1cccnc1Nc1nc(-c2ccc(O)c(O)c2)cs1`, the entry is “inactive”.
`CC(C)(C)C(=O)OCc1nc(-c2ccc(O)c(O)c2)cs1`: the molecule was called inactive.
Take `CCc1nnc(NC(=O)c2ccc(S(=O)(=O)N(CC(C)C)CC(C)C)cc2)o1`: the call was inactive.
Turning to `CCCNC(=O)c1ccc(-c2nc3ccccc3s2)s1`, the call was inactive.
With `Cc1nnc(SCCCn2c(N3CCN(c4ccccc4)CC3)nc3c2c(=O)[nH]c(=O)n3C)s1`, the outcome was inactive.
As to `NCCCSC1=NCCCN1`, the outcome was inactive.
Consider `CCCCCOC(=O)C1=C(C)Nc2nnnn2C1c1ccccc1Cl` (configuration not stated), for which the molecule was called inactive.
As for `COc1ccccc1NC(=O)C1=C(C)Nc2nnnn2C1c1ccccn1` (configuration not stated), the call was inactive.
`COc1cccc(N2C(=O)C3ON(c4ccccc4)C(c4cccs4)C3C2=O)c1` (configuration not stated): the molecule was called inactive.
With `COc1ccc(N2CCN(CC(=O)c3c(C)n(C)c4ccc(OC)cc34)CC2)cc1` the entry was “inactive”.
As to `CN1CCN(CCCNC(=O)C2CC(=O)N(C3CCCCC3)C2)CC1` (configuration not stated), the molecule was classed as inactive.
As to `C=CCn1c(C)cc(C(=O)COC(=O)C2CC(=O)N(Cc3ccccc3)C2)c1C` (configuration not stated), the call was inactive.
With `CC1C/C(=N/N2C(=O)CSC2=S)CC(C)(C)C1` (configuration not stated), the outcome was inactive.
As to `COCCNc1nc2c(c(=O)n(C)c(=O)n2C)n1Cc1cccc(C)c1`, the outcome was inactive.
Consider `CCOc1cc(C(=O)Nc2cc(C)ccn2)cc(OCC)c1OCC`, for which the call was inactive.
`COc1ccc(S(=O)(=O)n2nc(OC(=O)c3ccc(C)cc3)cc2N)cc1`: the molecule was classed as inactive.
For the molecule `Nc1ccc(N=Nc2ccc(O)cc2)c(N)n1`, the molecule was classed as inactive.
With `COCCn1c(SCC(=O)N2CCC(C)CC2)nc2c([nH]c3ccccc32)c1=O` the entry was “inactive”; with `Cn1nc(C(F)(F)F)c2cc(C(=O)NC3CC3)sc21`, “inactive”; with `O=[N+]([O-])c1ccc(CNc2ccc(F)cc2)s1`, “inactive”.
For `COc1cccc(CN2CCSCC2)c1`, the outcome was inactive.
For the molecule `CCOc1ccc(N(CC(=O)Nc2cccc(OC)c2)S(=O)(=O)c2c(C)noc2C)cc1`, the molecule was called inactive.
As to `CCN1CCN(S(=O)(=O)c2cccs2)CC1`, the molecule was called inactive.
Take `O=[N+]([O-])c1ccc(O)c2ncccc12`: the result was inactive.
`O=c1c2ccccc2c(-c2ccccc2)nn1-c1cc(Cl)ccc1[N+](=O)[O-]`: the molecule was called inactive.
As for `Cc1ccccc1CS(=O)(=O)Cc1ccc(C(=O)N2CCOCC2)o1`, the entry is “inactive”; as for `O=C(COC(=O)Cc1cccc(C(F)(F)F)c1)NCC1CCCO1` (configuration not stated), “inactive”; as for `COc1ccc(CC(=O)Nc2ccc(-c3csc(C)n3)cc2)cc1`, “inactive”.
For `O=C(O)/C=C/c1ccc(S(=O)(=O)N2CCN(CCN3C(=O)C4C5C=CC(C5)C4C3=O)CC2)cc1` (configuration not stated), the outcome was inactive.
With `COc1ccc(-n2c(SCC(=O)NNC(=O)c3ccccc3C)nnc2-c2ccncc2)cc1` the entry was “inactive”; with `CC(C)(C)c1cc(N/C=C\c2nnnn2-c2ccc(Br)cc2)no1`, “inactive”; with `COc1ccc(/C=N/NC(=O)Cn2cnc3c2c(=O)n(C)c(=O)n3C)c(OC)c1OC`, “inactive”.
As to `O=C(Nc1ccc2c(c1)oc1ccccc12)c1cccnc1`, the outcome was inactive.
Turning to `CCCCn1cnc2c1c(=O)n(C)c(=O)n2C`, the molecule was classed as inactive.
Consider `CC(/C=C/c1ccco1)=N\NC(=O)c1cccnc1`, for which the call was inactive.
With `O=C(c1cc(COc2ccc(F)cc2F)on1)N1CCN(C2CCCC2)C(=O)C1`, the molecule was classed as inactive.
As for `CC(C)CCn1cnc2c([nH]c3cccc(Cl)c32)c1=O`, the call was inactive.
Regarding `CCCS(=O)(=O)N1CCC(C(=O)NCCCN(CC)c2cccc(C)c2)CC1`, the result was inactive.
For `CCc1nnc(NC(=O)C(NS(=O)(=O)c2ccc3c(c2)OCCO3)C(C)C)s1` (configuration not stated), the molecule was called inactive.
As for `Nc1nc(SCc2nc(-c3ccccc3)no2)[nH]c(=O)c1-c1ccccc1`, the entry is “inactive”.
In the case of `Cc1ccc(-c2nnn(CC(=O)N(c3ccc(F)cc3)C(C(=O)NC3CCCC3)c3ccco3)n2)o1` (configuration not stated), the molecule was called inactive.
Consider `O=S(=O)(c1ccc(NC(=S)N/N=C/c2ccc(O)c(O)c2)cc1)N1CCOCC1`, for which the outcome was inactive.
Consider `O=C(CC(=O)NN=Cc1ccc2c(c1)CCC2)NN=Cc1ccc2c(c1)CCC2`, for which the call was inactive.
With `Cc1[nH]c2ccccc2c1C(=O)CN1CCC(C(N)=O)(N2CCCCC2)CC1` the entry was “inactive”; with `C[C@H](NC(=O)c1ccco1)C(=O)Nc1cccc([N+](=O)[O-])c1`, “inactive”.
For `CCNS(=O)(=O)c1ccc(NS(=O)(=O)c2cc(C)ccc2C)cc1`, the call was inactive.
For `N/C(=N\OC(=O)COc1ccc2ccccc2c1)c1ccccn1`, the result was inactive.
Regarding `Cc1ccc(-c2nn3c(C)nnc3s2)cc1NC(=O)CSc1ccc(Cl)cc1`, the call was inactive.
As for `COc1ccc(C)cc1-n1c(SCC(=O)Nc2cc(C)on2)nc2sc(C)c(C)c2c1=O`, the entry is “inactive”; as for `CCCCn1c(CCNC(=O)CC)nc2ccccc21`, “inactive”; as for `CC(OC(=O)c1cccnc1)C(=O)NCc1ccc2c(c1)OCO2` (configuration not stated), “inactive”.
For the molecule `CCC(C)(C)NC(=O)C(c1ccc(F)cc1)N(Cc1ccco1)C(=O)c1cnccn1` (configuration not stated), the molecule was called inactive.
For `O=C(COC(=O)c1ccccc1Br)Nc1nnc(-c2ccccc2)o1`, the result was inactive.
Regarding `Cc1cc(C)cc(NC2=CC(=O)CC(c3ccco3)C2)c1` (configuration not stated), the outcome was inactive.
As for `O=C(O)CCCC(=O)NCCc1cccc(Cl)c1`, the entry is “inactive”; as for `COc1ccc(CSc2nnnn2C)cc1F`, “inactive”.
For `COc1ccc(OC)c(C(=O)CSc2nnnn2C)c1`, the molecule was classed as inactive.
With `CCOC(=O)C1(CCOC)CCN(Cc2cnc(-c3cccc(C)c3)nc2)CC1`, the result was inactive.
For `CCOC(=O)c1c(C)[nH]c(C(=O)COC(=O)CSCC(=O)N(CC)CC)c1C`, the molecule was called inactive.
For `Cc1ccc(NCc2nnc(SCc3ccc(C#N)cc3)n2Cc2ccco2)c(C)c1`, the outcome was inactive.
As for `Cc1ccc(-c2csc(NC(=O)c3ccc(-c4ccccc4)cc3)n2)o1`, the molecule was classed as inactive.
As to `c1ccc(Nc2ccccn2)cc1`, the outcome was inactive.
On to `CN(Cc1nc(-c2cccnc2)no1)S(=O)(=O)c1ccccc1`, for which the outcome was inactive.
Consider `Cc1cccc2c1c1ccc3c(c1n2C)C(=O)C=CC3=O`, for which the result was inactive.
Take `CCOC(=O)c1csc(N)c1-c1ccc([N+](=O)[O-])cc1`: the molecule was classed as inactive.
In the case of `CCOc1ccc(NC(=O)C2CCCN(S(=O)(=O)c3c(C)nn(C)c3C)C2)cc1` (configuration not stated), the molecule was called inactive.
With `COc1ccccc1N1CCN(C(=O)c2oc3cc(C)c(C)cc3c2C)CC1`, the result was inactive.
`CC(C)c1ccc(-c2nc(N3CCCCCC3)nc3n[nH]c(N)c23)cc1`: the molecule was called inactive.
In the case of `Cc1ccc(S(=O)(=O)N(CC(=O)NCCC2=CCCCC2)Cc2ccccc2F)cc1`, the result was inactive.
As to `O=[N+]([O-])c1ccc2c(c1)S(=O)c1ccccc1-2` (configuration not stated), the molecule was called inactive.
With `COC(=O)CSc1nc2cc(C)cc(C)c2cc1C#N` the entry was “inactive”.
As for `COc1cccc(C(=O)Nc2nc3c(s2)CN(C)CC3)c1`, the entry is “inactive”.
As for `NC(=S)N=Nc1c(O)n(C2OC(=O)c3ccccc32)c2ccccc12` (configuration not stated), the entry is “inactive”; as for `CCOc1ccccc1C(=O)NCC(=O)OCC(=O)NCCc1ccc(S(N)(=O)=O)cc1`, “inactive”; as for `COC(=O)c1c(C)[nH]c(C=O)c1-c1ccccc1`, “inactive”.
As for `COC(=O)C(O)(CC(=O)c1ccc(OC)cc1)C(F)(F)F` (configuration not stated), the molecule was classed as inactive.
On to `CCCC(NCC(=O)Nc1ccccc1C(=O)NC1CC1)c1ccccc1` (configuration not stated), for which the outcome was inactive.
Take `COc1ccc(NC(=O)C2CCCN2S(=O)(=O)c2cccc3cccnc23)c(OC)c1` (configuration not stated): the molecule was classed as inactive.
For the molecule `O=C(C1CCC(CNS(=O)(=O)c2cccc3cccnc23)CC1)N1CCCC1` (configuration not stated), the call was inactive.
As to `O=C(Nc1ccc(-c2noc(-c3cccs3)n2)cc1)c1cccnc1`, the outcome was inactive.
`COc1ccc(-c2nc(C(N)=O)c3[nH]c(=O)n(-c4cccc(Cl)c4)c3n2)cc1OC`: the result was inactive.
Regarding `O=c1cc(-c2ccc(O)cc2)oc2cc(O)c(C3OC(CO)C(O)C(O)C3O)c(O)c12` (configuration not stated), the outcome was inactive.
Regarding `CSCCC(NC(=O)C1CCC(C)CC1)C(=O)NCc1ccco1` (configuration not stated), the outcome was inactive.
For `Cc1ccc(-n2c(SCC(N)=O)nc3c([nH]c4ccccc43)c2=O)cc1`, the molecule was called inactive.
With `CN1C(=O)c2ccccc2C(C(=O)O)C1c1cccc(F)c1` (configuration not stated), the molecule was called inactive.
For the molecule `Cc1cc(O)c(C(C)C)cc1N=Cc1ccc([N+](=O)[O-])cc1`, the result was inactive.
As for `Cc1ccc(-n2ncc3c(=O)[nH]cnc32)c(C)c1`, the entry is “inactive”; as for `O=C(NC1CCCCC1)C(c1ccc(Cl)cc1)N(C(=O)c1ccccn1)c1cccnc1` (configuration not stated), “inactive”; as for `COc1ccccc1NC(=O)c1cc2ccc(O)cc2o/c1=N\O`, “inactive”.
With `COC(=O)CSc1nnc(CNC(=O)Cc2ccccc2)n1-c1ccccc1OC`, the molecule was classed as inactive.
Turning to `CCOC(=O)CSc1nnc(CNC(=O)c2cc(OC)c(OC)c(OC)c2)n1C`, the outcome was inactive.

The values above are taken from PubChem BioAssay AID1117361 (Southern Research Institute, 2015).
